The values that follow come from PubChem BioAssay (NCI).

Among the test systems are NCI-H23 lung; NCI-H226 lung; NCI-H322M lung; HOP-62 NSCLC; NCI-H460 lung; HOP-92 NSCLC; NCI-H522 lung; A549/ATCC NSCLC; 786-0 renal; COLO 205 colon; DU-145 prostate; K-562 leukemia; MALME-3M melanoma; MDA-MB-231 breast; RXF 393 renal; SF-268 CNS; SF-295 CNS; SF-539 CNS; UACC-257 melanoma; M14 melanoma.
Assay in all cases: NCI-60 one-dose screen, 48 h (100 = growth as untreated, 0 = no growth, -100 = all killed)
Holding throughout (details): 10 µM unless noted

Compounds without any hit were thinned out: in the full panel of roughly 83,000, 20% have a hit.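 Assay: single dose, 48 h. Readout: percent growth (0 = no net growth; negative = cell death). Active: <10.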 Unmarked numbers belong to inactive results. The source made the active and inactive calls.

Turning to `COc1ccc(-c2nc(/C=N/Nc3cc(C)nc4ccc(Cl)cc34)c(C)o2)cc1`, the growth with NCI-H23 lung was 42.1%; with NCI-H226 lung it was 75.6%; with NCI-H322M lung it was -92.5% (active); in the experiment with HOP-62 NSCLC it was 83.2%; in the experiment with NCI-H460 lung it was -89.2% (active); with HOP-92 NSCLC, -84.8% (active). In addition, the growth was -85.2% (active) in the experiment with NCI-H522 lung; -91.6% (active) in the experiment on A549/ATCC NSCLC; -87.5% (active) with 786-0 renal; -72.8% (active) in the experiment on COLO 205 colon; -94.1% (active) in the experiment with DU-145 prostate; -35% (active) with K-562 leukemia. Moreover, the growth with MALME-3M melanoma was -90.9% (active); in the experiment on MDA-MB-231 breast, -95.9% (active); in the experiment with RXF 393 renal, -96.8% (active); in the experiment on SF-268 CNS, -71.8% (active); with SF-295 CNS it was -73.5% (active); in the experiment on SF-539 CNS, -90% (active). Also, the growth with UACC-257 melanoma was 104%; with M14 melanoma, -75.6% (active).

For the compound `N#C/C(=C1C=C/C(=N/O)C(Cl)=C/1)c1ccc(Cl)cc1`, the growth was 104% with NCI-H23 lung; 71.5% in the experiment with NCI-H226 lung; 118% with NCI-H322M lung; 45.7% in the experiment with HOP-62 NSCLC; 78.3% in the experiment with NCI-H460 lung; 70.5% with HOP-92 NSCLC. For the same compound, the growth was 67.7% with NCI-H522 lung; 88.8% in the experiment with A549/ATCC NSCLC; 63.5% in the experiment on 786-0 renal; 99.8% with COLO 205 colon; 35.5% in the experiment with DU-145 prostate; 42.6% in the experiment on K-562 leukemia. Also, the growth is 112% in the experiment with MALME-3M melanoma; 61.4% in the experiment with MDA-MB-231 breast; 81.9% in the experiment on RXF 393 renal; 54.5% with SF-268 CNS; 141% in the experiment on SF-295 CNS; 18.8% with SF-539 CNS. The growth was 76.2% in the experiment on UACC-257 melanoma and 85.1% in the experiment with M14 melanoma.

In the case of `CCCN=C1NC(=O)/C(=C/c2nc(-c3ccc(OC)cc3)n3ccccc23)S1`, the growth was 77.9% in the experiment on NCI-H23 lung; 84.6% in the experiment with NCI-H226 lung; 82.5% with NCI-H322M lung; 98.8% in the experiment on HOP-62 NSCLC; 37.4% in the experiment on NCI-H460 lung; 106% in the experiment on HOP-92 NSCLC. The growth with NCI-H522 lung was 88.1%; in the experiment with A549/ATCC NSCLC, 73.3%; in the experiment with 786-0 renal it was 58.5%; with COLO 205 colon it was 109%; with DU-145 prostate, 38.9%; with K-562 leukemia it was 91.6%. For the same compound, the growth was 95.3% in the experiment with MALME-3M melanoma; 55.9% in the experiment on MDA-MB-231 breast; 54.6% with RXF 393 renal; 76.2% with SF-268 CNS; 124% in the experiment on SF-295 CNS; 95.4% with SF-539 CNS. Besides, in the experiment on UACC-257 melanoma, the growth was 110%.

Take `O=C1/C(=C/c2ccc([N+](=O)[O-])cc2)CN(C(=O)CCN2CCC(=NO)CC2)C/C1=C\c1ccc([N+](=O)[O-])cc1`: the growth with NCI-H23 lung is 0.382% (active); in the experiment on NCI-H226 lung it was 15.1%; in the experiment on NCI-H322M lung, -18.7% (active); in the experiment on HOP-62 NSCLC, -21.9% (active); with NCI-H460 lung it was -46.3% (active); in the experiment on HOP-92 NSCLC, -10.4% (active). In addition, the growth was -76.8% (active) in the experiment on NCI-H522 lung; 21.3% in the experiment on A549/ATCC NSCLC; -37.1% (active) in the experiment with 786-0 renal; -65.3% (active) in the experiment on COLO 205 colon; -8.07% (active) in the experiment on DU-145 prostate; 7.03% (active) in the experiment on K-562 leukemia. The growth in the experiment on MALME-3M melanoma was -20.3% (active); in the experiment on MDA-MB-231 breast it was -69.1% (active); with RXF 393 renal, -76.5% (active); in the experiment on SF-268 CNS, -22.4% (active); in the experiment on SF-295 CNS, -28.6% (active); in the experiment with SF-539 CNS, -42.8% (active). The growth in the experiment with UACC-257 melanoma is -4.87% (active); with M14 melanoma, -33.4% (active).

As to `C=C1CCC[C@]2(C)CCC[C@H](C)[C@@H](OC(C)=O)[C@@H]3OC(=O)C(=C)[C@@H]3C[C@H]1O2`, the growth in the experiment with NCI-H23 lung was 74.5%; in the experiment with NCI-H226 lung, 78.6%; with NCI-H322M lung it was 99%; in the experiment on HOP-62 NSCLC, 99.9%; in the experiment with NCI-H460 lung, 74.7%; in the experiment on HOP-92 NSCLC, 24%. Moreover, the growth in the experiment on NCI-H522 lung was -6.33% (active); in the experiment with A549/ATCC NSCLC it was 83.3%; in the experiment on 786-0 renal, 91.3%; in the experiment with COLO 205 colon it was 103%; in the experiment on DU-145 prostate, 85.5%; in the experiment on K-562 leukemia, 61.7%. The growth is 97.9% in the experiment with MALME-3M melanoma; 70.7% in the experiment on MDA-MB-231 breast; 70.1% in the experiment on RXF 393 renal; 88.7% in the experiment with SF-268 CNS; 80.2% with SF-295 CNS; 88.2% in the experiment on SF-539 CNS. The figures for the growth in the experiment with UACC-257 melanoma and in the experiment on M14 melanoma were 74.3% and 83.2%, respectively.

With `O=C(/C=C\c1cccc([N+](=O)[O-])c1)/C=C/c1cccc([N+](=O)[O-])c1`, the growth was 92.3% with NCI-H23 lung; 105% in the experiment on NCI-H226 lung; 98.2% in the experiment on NCI-H322M lung; 97.2% in the experiment with HOP-62 NSCLC; 93.5% with NCI-H460 lung; 84.3% in the experiment with HOP-92 NSCLC. Besides, the growth is 88.2% in the experiment with NCI-H522 lung; 97.1% with A549/ATCC NSCLC; 86.3% with 786-0 renal; 103% with COLO 205 colon; 93.1% in the experiment on DU-145 prostate; 70.5% with K-562 leukemia. In addition, the growth is 110% in the experiment on MALME-3M melanoma; 90.1% in the experiment on MDA-MB-231 breast; 79.6% with RXF 393 renal; 78.5% with SF-268 CNS; 100% in the experiment with SF-295 CNS; 101% with SF-539 CNS. Moreover, the growth in the experiment with UACC-257 melanoma was 90.2%.

Consider `COc1ccc(C2NN=C3c4ccccc4CCC32)cc1` (configuration not stated), for which the growth is 67.7% in the experiment on NCI-H23 lung; 73.5% in the experiment on NCI-H226 lung; 104% with NCI-H322M lung; 67.3% in the experiment with HOP-62 NSCLC; 56.3% in the experiment on NCI-H460 lung; 67.5% in the experiment on HOP-92 NSCLC. For the same compound, the growth with NCI-H522 lung is 47.2%; with A549/ATCC NSCLC, 68.1%; in the experiment with 786-0 renal it was 91.3%; with COLO 205 colon, 78.4%; with DU-145 prostate, 98.8%; with K-562 leukemia, 10.2%. Moreover, the growth is 25.4% with MALME-3M melanoma; 58.5% in the experiment with MDA-MB-231 breast; 47% in the experiment on RXF 393 renal; 69.3% in the experiment with SF-268 CNS; 40.2% in the experiment with SF-295 CNS; 58% in the experiment on SF-539 CNS. For the same compound, the growth in the experiment on UACC-257 melanoma is 60.1%.

For `COc1ccc2c(c1)NC1=C(C(=O)OC1)C2c1cc(OC)c2c(c1)OCO2` (configuration not stated), the growth was 33% in the experiment on NCI-H23 lung; 34% in the experiment with NCI-H226 lung; 52.4% in the experiment with NCI-H322M lung; 43.2% with HOP-62 NSCLC; 4.54% (active) in the experiment on NCI-H460 lung; 43.8% with HOP-92 NSCLC. Besides, the growth with NCI-H522 lung is -13.1% (active); with A549/ATCC NSCLC it was 12%; with 786-0 renal, 22.3%; in the experiment on COLO 205 colon, -56.9% (active); in the experiment with DU-145 prostate it was -20.6% (active); in the experiment with K-562 leukemia it was 10.8%. The growth is 52.7% in the experiment on MALME-3M melanoma; 11.3% in the experiment with MDA-MB-231 breast; 28% with RXF 393 renal; 22.8% in the experiment with SF-268 CNS; 6.7% (active) in the experiment with SF-295 CNS; 6.15% (active) in the experiment with SF-539 CNS. Further, the growth with UACC-257 melanoma was 71.6%; in the experiment with M14 melanoma, 5.09% (active).
